# Bioassay records: PubChem BioAssay, Emory University Molecular Libraries Screening Center
# The full list was thinned out, with hits kept by preference.
# 14-3-3g Raf: modulators of 14-3-3 gamma protein binding, primary screen, biochemical, fluorescence polarization. FP, 14-3-3gamma / TMR-pS259-Raf peptide binding. inhibition, % at 40 µM. actives 0.19% (n = 160,000). AID 422, 2006; in the data active = inhibition above about 30%;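 also: 0% = protein plus tracer without compound and 100% = blank with tracer alone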
# Target sequence (P61981 whole entry, looked up): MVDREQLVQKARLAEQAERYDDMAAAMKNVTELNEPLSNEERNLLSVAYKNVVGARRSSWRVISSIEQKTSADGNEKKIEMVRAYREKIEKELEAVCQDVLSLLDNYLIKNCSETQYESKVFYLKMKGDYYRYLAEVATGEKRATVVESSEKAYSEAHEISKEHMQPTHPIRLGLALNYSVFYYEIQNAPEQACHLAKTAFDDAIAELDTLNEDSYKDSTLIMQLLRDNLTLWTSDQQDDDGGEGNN
# * marks the source's active call; other numbers are inactive results.
SMILES,14-3-3g Raf
O=[N+]([O-])c1ccc(N2CCCC2)c2nonc12,199.7*
O=[N+]([O-])c1ccc(N2CCCC2)c2ccccc12,-4.5
C=CCOC(=O)C1C2NC(=S)N(c3cccc(C)c3)C1(C)Oc1c(OCC)cccc12 (stereo unspecified),-4.8
O=[N+]([O-])c1ccc(Cl)c2nonc12,-36.8
COc1ccc(NC(=O)C2c3cc(OC)c(OC)cc3C(=O)N3CCCCC23)cc1OC (stereo unspecified),0.6
